Source: PubChem BioAssay
In the library only some 19% were active in any assay of this set; here they are far more common.
TDP1 cell CPT – DT40-hTDP1 cell growth loss with CPT | chicken DT40 Tdp1-/-;hTDP1 cells + 20 nM CPT, ATP luminescence, 48 h | 420,000 tested, 12% active | AID 686979 | Potency, µM (series often up to 46.2 µM), most hits filed as inhibitors; note: nearly all actives have a fitted effect of over 55% in size
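Chicken DT40 Tdp1-/- cells stably complemented with human TDP1 were seeded at 400 cells/well in medium containing 20 nM camptothecin, exposed to pin-transferred compounds, and grown at 37 °C for at least 48 hr. Viability was read as ATP luminescence.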
HT1080-NT tox – kills 2HG-producing HT-1080-NT fibrosarcoma cells | HT-1080-NT fibrosarcoma viability, CellTiter-Glo ATP luminescence, 48 h | Potency, µM (doses to about 46.1 µM), most hits filed as cytotoxic | 360,000 tested, 1.6% active | AID 686970;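 note: NT is the 2HG producing partner of a matched IDH1 knockdown line; nearly all actives have a fitted effect of over 55% in size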
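Luminescent CellTiter-Glo readout after 48 hours of compound exposure at 37 degrees C defined viability of HT-1080-NT cells. Activity was normalized to DMSO wells and cell-free media wells; concentration-response curves were fitted and assigned curve classes.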
KB-3-1 cytotox – KB-3-1 parental cell cytotoxicity; AID 1347075; KB-3-1 viability, CellTiter-Glo ATP luminescence, 72 h; Potency, µM (highest dose often 46.1 µM), usual class: cytotoxic; 400,000 tested, 1.4% active; note: nearly all actives have a fitted effect of over 60% in size
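Here the drug-naive KB-3-1 line serves as comparator for MDR sub-line selectivity; cells received compound titrations, 72 h at 37 °C, then CellTiter-Glo readout.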
HT1080 IDH1KD tx – kills HT-1080 cells with IDH1 knockdown. Potency, µM (doses to about 46.1 µM), hits mostly cytotoxic. HT-1080 IDH1 knockdown viability, ATP luminescence, 48 h. 360,000 tested, 2% active
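Assay cells: HT-1080 with IDH1 knockdown, 750 per well, RPMI/5% FBS. Exposure: 48 h at 37 °C following 2 h pre-incubation. Read: CellTiter-Glo luminescence; fitted concentration-response, curve class assigned.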
DT40 TDP1 no CPT – qHTS for Inhibitors of human tyrosyl-DNA phosphodiesterase 1 (TDP1): qHTS in cells in absence of CPT; DT40 Tdp1-/- hTDP1 cells, no CPT, ATP luminescence, 48 h; 420,000 tested, 15% active; Potency, µM (series often up to 46.2 µM), usual class: inhibitors; note: nearly all actives have a fitted effect of over 55% in size
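Readout: luminescence from CellTiter-Glo after 30 min in the dark at RT. Cells: DT40 Tdp1-/- with stable hTDP1, 400/well. Exposure: compounds alone, ≥48 hr, 37 °C.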
KB-V1 MDR tox – kills drug-selected multidrug resistant KB-V1 cells. KB-V1 MDR cells viability, CellTiter-Glo, 72 h. Potency, µM (titrated, usually from 46.1 µM), most hits filed as cytotoxic. 400,000 tested, 3.4% active. AID 1347076; note: nearly all actives have a fitted effect of over 60% in size
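Readout: CellTiter-Glo luminescence, 10 min after addition. Cells: KB-V1 MDR subline, 72 h at 37 degrees C with compound. Analysis: corrected, normalized data fitted to concentration-effect curves.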
Large screens that a line does not name were inactive. Calls come from the whole dose curve; as a rule, active = well fitted curve in the direction sought with a large enough effect; inconclusive = small, poorly fitted or top-dose-only effect, or another doubt; inactive = no such curve, though single readings can be large; an effect the other way counts as inactive or inconclusive.

O=C(O)CC/C(=N\Nc1ccc([N+](=O)[O-])cc1)c1ccccc1	none
COc1ccc2cc(CN(CCCN3CCOCC3)Cc3nnnn3C3CCCCC3)c(=O)[nH]c2c1	none
Cc1cc(C)c(-c2csc(NC(=O)c3n[nH]c(=O)c4ccccc34)n2)c(C)c1	TDP1 cell CPT 9.2µM, KB-3-1 cytotox inconclusive, HT1080 IDH1KD tx inconclusive, DT40 TDP1 no CPT 4.11µM, KB-V1 MDR tox inconclusive
C[C@]12c3[nH]c4ccc(Cl)cc4c3CCN1C(=O)[C@@H](CC(=O)NCCc1ccccn1)C[C@@H]2C(=O)N1CCOCC1	TDP1 cell CPT inconclusive
O=C(CSc1nncn1-c1ccccc1)Nc1ccc(N2CCOCC2)cc1	TDP1 cell CPT 23.1µM, DT40 TDP1 no CPT 13µM
CCSc1nnc2ccc(-c3ccc(OC)c(OC)c3)nn12	TDP1 cell CPT inconclusive, DT40 TDP1 no CPT 23µM
C=CCn1c(SCC(=O)N2CCOCC2)nc(O)c(Cc2ccccc2)c1=O	TDP1 cell CPT inconclusive, DT40 TDP1 no CPT 13µM
CCOc1c2ccccc2nn1CCO	none
CSc1ccc2[nH]c(=O)cc(C)c2c1	KB-V1 MDR tox inconclusive
Cc1c(C#N)c2n(c1C)CCCC(=O)N2	none
CCN(CC(=O)Nc1ccccc1OC)C(=O)c1ccc2[nH]c3c(c2c1)CC(C)CC3 (stereo not given)	TDP1 cell CPT 18µM, HT1080-NT tox inconclusive, KB-3-1 cytotox inconclusive, HT1080 IDH1KD tx inconclusive, DT40 TDP1 no CPT inconclusive
Cc1nnc2c3ccccc3c(-c3ccccc3)nn12	TDP1 cell CPT inconclusive, DT40 TDP1 no CPT inconclusive
Cc1cc(S(=O)(=O)Nc2ccc3cn[nH]c3c2)c(C)cc1Cl	HT1080 IDH1KD tx inconclusive, DT40 TDP1 no CPT 4.6µM, KB-V1 MDR tox inconclusive
C[C@H]1CN([C@@H](C)CO)S(=O)(=O)c2ccc(-c3ccccc3)cc2O[C@H]1CN(C)C(=O)C1CCC1	TDP1 cell CPT inconclusive, DT40 TDP1 no CPT 15µM
CCOC(=O)c1c(C)[nH]c(C(=O)CSc2ccc(Cl)cc2)c1C	HT1080 IDH1KD tx inconclusive, DT40 TDP1 no CPT inconclusive, KB-V1 MDR tox 18.4µM
CCOc1cc(N2CCOCC2)c(OCC)cc1NC(=O)c1oc2ccccc2c1C	DT40 TDP1 no CPT inconclusive
CCOC(=O)N1CCN(C(=O)Nc2ccc(Cl)cc2Cl)CC1	none
COc1cccc(CN2CCNC(=O)C2CC(=O)N(C)C2CCOCC2)c1 (stereo not given)	none
COc1ccc(C)cc1NC(=O)Cn1c(=O)oc2cc(S(=O)(=O)N3CCCCC3)ccc21	TDP1 cell CPT inconclusive, DT40 TDP1 no CPT 15µM (no result: HT1080-NT tox, HT1080 IDH1KD tx)
CC(C)C(C)(C)C(C)(C)C(C)(C)S	none (no result: HT1080-NT tox, KB-3-1 cytotox, HT1080 IDH1KD tx, KB-V1 MDR tox)
COc1cccc(NC(=O)N2CCCC2C(=O)NCc2ccc(Cl)cc2)c1 (stereo not given)	none
CCOC(=O)Cn1c(C2CC(=O)N(c3ccc(C)cc3)C2)nc2ccccc21 (stereo not given)	none (no result: HT1080-NT tox, HT1080 IDH1KD tx)
Cc1cccc(N(CC(=O)NC2CCCC2)C(=O)c2cc3cc4cccc(C)c4nc3s2)c1C	TDP1 cell CPT 18.4µM, DT40 TDP1 no CPT 16.4µM, KB-V1 MDR tox inconclusive
O=C(N/N=C\c1ccc(Cl)s1)C1COc2ccccc2O1 (stereo not given)	TDP1 cell CPT inconclusive, HT1080-NT tox inconclusive, KB-3-1 cytotox inconclusive, HT1080 IDH1KD tx inconclusive, DT40 TDP1 no CPT 9.2µM, KB-V1 MDR tox inconclusive
CCOC(=O)c1c(C)[nH]c(CCC(=O)NC(C)c2ccccc2)c1C (stereo not given)	TDP1 cell CPT inconclusive, DT40 TDP1 no CPT 18µM (no result: HT1080-NT tox, KB-3-1 cytotox, HT1080 IDH1KD tx, KB-V1 MDR tox)
COc1cc2nc(C3CC3)n(NC(=O)c3ccc(Cl)cc3)c(=O)c2cc1OC	TDP1 cell CPT inconclusive, HT1080-NT tox inconclusive, KB-3-1 cytotox inconclusive, HT1080 IDH1KD tx inconclusive, DT40 TDP1 no CPT 23µM
